GIRK2 act: GIRK2 channel activators by thallium flux; P48051; HEK293 GIRK2/NPY4 cells, thallium flux fluorescence; activation (% efficacy), % for hits at 37.5 µM; 34,000 tested, under 10 active;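 active = primary screen hit, no activity in plain HEK293 cells, and in GIRK2-only cells above 5% efficacy rising with concentration; inactive = the rest, including fluorescent compounds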;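 note: efficacy is normalized control-subtracted fluorescence 15 s after thallium addition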
GluA2 TARP mod: modulates AMPAR-stargazin complexes; HEK293 GluA2+stargazin, membrane potential dye (FDSS), glutamate EC50; hits were called plate by plate, in both directions; calls only at 30 µM; 40,000 compounds, 3.5% hits;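 active = any of four per-well response measures lying three or more SD from its plate-wide compound average, in either direction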
Target sequence (O88602 whole entry, looked up): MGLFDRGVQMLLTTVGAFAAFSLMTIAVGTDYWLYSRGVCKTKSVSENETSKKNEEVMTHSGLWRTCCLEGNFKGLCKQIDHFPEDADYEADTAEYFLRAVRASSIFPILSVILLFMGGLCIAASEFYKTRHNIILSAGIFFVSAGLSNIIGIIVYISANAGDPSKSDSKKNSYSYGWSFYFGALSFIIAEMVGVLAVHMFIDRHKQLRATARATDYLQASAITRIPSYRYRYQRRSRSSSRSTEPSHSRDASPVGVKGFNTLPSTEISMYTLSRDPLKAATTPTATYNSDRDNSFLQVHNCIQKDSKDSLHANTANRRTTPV
Target sequence (P19491 whole entry, looked up): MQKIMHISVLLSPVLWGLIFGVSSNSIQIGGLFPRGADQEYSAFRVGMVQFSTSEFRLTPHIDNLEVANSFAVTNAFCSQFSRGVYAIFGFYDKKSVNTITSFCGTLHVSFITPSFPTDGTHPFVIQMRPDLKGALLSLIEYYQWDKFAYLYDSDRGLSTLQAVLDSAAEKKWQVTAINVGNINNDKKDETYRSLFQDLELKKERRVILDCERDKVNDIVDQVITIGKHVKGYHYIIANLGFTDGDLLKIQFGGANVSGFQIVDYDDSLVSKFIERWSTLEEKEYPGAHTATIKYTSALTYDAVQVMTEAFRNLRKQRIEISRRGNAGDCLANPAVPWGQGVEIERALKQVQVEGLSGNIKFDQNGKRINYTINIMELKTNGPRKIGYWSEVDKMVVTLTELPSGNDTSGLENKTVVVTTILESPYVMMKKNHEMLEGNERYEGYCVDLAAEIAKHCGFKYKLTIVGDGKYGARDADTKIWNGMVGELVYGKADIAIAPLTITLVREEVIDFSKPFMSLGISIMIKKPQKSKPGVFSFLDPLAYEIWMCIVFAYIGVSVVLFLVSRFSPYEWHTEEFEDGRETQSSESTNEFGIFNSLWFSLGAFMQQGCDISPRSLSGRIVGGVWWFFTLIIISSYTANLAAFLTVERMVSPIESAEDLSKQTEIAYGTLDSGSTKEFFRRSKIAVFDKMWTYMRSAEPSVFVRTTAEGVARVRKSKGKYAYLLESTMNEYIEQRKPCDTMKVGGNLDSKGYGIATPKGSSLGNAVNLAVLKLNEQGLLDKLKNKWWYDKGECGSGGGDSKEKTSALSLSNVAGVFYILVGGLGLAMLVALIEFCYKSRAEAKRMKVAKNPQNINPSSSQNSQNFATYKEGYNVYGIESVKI
The depositor's hits bear a star. The sample as a whole holds a higher share of hits than the screen did.

For Cc1ccc(-n2nc3c(c2-n2cccc2)CN(C(=O)c2ccsc2)C3)cc1 the results were GIRK2 act inactive and GluA2 TARP mod active.
N#Cc1ccc(C(=O)N(Cc2ccncc2)c2nc3c(F)cccc3s2)cc1 was read as GIRK2 act inactive and GluA2 TARP mod active.
CN(C)S(=O)(=O)c1ccc(C(=O)Nc2nnc(-c3ccc(Br)s3)o2)cc1 was read as GIRK2 act inactive and GluA2 TARP mod inactive.
O=C(NCC1COC2(CCCC2)O1)C(=O)Nc1cccc(Cl)c1 (stereo not drawn) was read as GluA2 TARP mod inactive.
COc1ccc(OCC(=O)Nc2cc(C3CC3)nn2-c2nc(C(C)C)cc(=O)[nH]2)cc1 was read as GIRK2 act inactive and GluA2 TARP mod inactive.
Screening Cc1cccc2sc(N(CCN3CCOCC3)C(=O)c3ccc([N+](=O)[O-])o3)nc12 returned GIRK2 act inactive and GluA2 TARP mod active.
Screening O=C(Nc1ccc2sccc2c1)c1ccno1 returned GIRK2 act inactive and GluA2 TARP mod active.
Screening COCCn1c(=O)c2c(nc3n2CC(C)CN3c2ccc(Br)cc2)n(C)c1=O (stereo not drawn) returned GluA2 TARP mod active.
CCN1CCN(c2nc3c(c(=O)[nH]c(=O)n3C)n2CCCOc2ccccc2)CC1 was read as GluA2 TARP mod active.
Screening O=S(=O)(NCCNc1ccc(Nc2ccncc2)nn1)c1cc(Cl)ccc1Cl returned GIRK2 act inactive and GluA2 TARP mod inactive.
For CCOC(=O)C(C)Sc1nnc(N2CCN(c3ccc(F)cc3)CC2)s1 (stereo not drawn) the results were GIRK2 act inactive and GluA2 TARP mod inactive.
CSc1ccccc1NC(=O)C(=O)NCC1CCN(Cc2ccco2)CC1 was read as GIRK2 act inactive and GluA2 TARP mod inactive.
CCN1C(=O)Cc2cc(NC(=O)Nc3ccccc3)ccc21 was read as GIRK2 act inactive and GluA2 TARP mod inactive.
Screening CS(=O)(=O)c1ccc(C(=O)Nc2nnc(-c3ccc(Br)s3)o2)cc1 returned GIRK2 act inactive and GluA2 TARP mod inactive.
For COc1ccccc1-c1csc(/C(C#N)=C2\C=CC=CN2C)n1 the results were GIRK2 act inactive and GluA2 TARP mod active.
O=S(=O)(NCC(O)c1ccc(C(F)(F)F)cc1)c1ccccc1Cl (stereo not drawn) was read as GIRK2 act inactive and GluA2 TARP mod inactive.
`COc1ccc(N(Cc2ccccc2)S(=O)(=O)c2ccc3nncn3c2)cc1` gave GIRK2 act inactive and GluA2 TARP mod inactive.
COc1cc([N+](=O)[O-])ccc1NC(=O)c1ccc(=O)n(Cc2ccc(F)cc2)c1 was read as GIRK2 act inactive and GluA2 TARP mod active.
For COC(=O)Nc1nc(CC(=O)Nc2ccc(S(N)(=O)=O)cc2)cs1 the results were GIRK2 act inactive.
For CSc1ccccc1C(=O)Nc1nnc(-c2cc(C)n(C)n2)o1 the results were GIRK2 act inactive and GluA2 TARP mod inactive.
Screening Cn1c(=O)c2cc(C(=O)Nc3ccc(Oc4ccccc4)cc3)sc2n(C)c1=O returned GIRK2 act inactive and GluA2 TARP mod inactive.
For Cc1ccc2nc3c(cc(C(=O)NCC(=O)OC(C)C)n3Cc3ccccc3)c(=O)n2c1 the results were GIRK2 act inactive and GluA2 TARP mod inactive.
COc1ccccc1NC(=O)NCC1(c2cccs2)CCOCC1 was read as GIRK2 act inactive and GluA2 TARP mod inactive.
Screening Cc1ccc(-n2nnc3c(=O)n(CC(=O)N4CCOCC4)cnc32)cc1C returned GluA2 TARP mod inactive.
`COc1cc([N+](=O)[O-])cc2cc(C(=O)N3CCN(c4cccc(C(F)(F)F)c4)CC3)c(=O)oc12` gave GIRK2 act inactive and GluA2 TARP mod active.
NC(=O)CSc1nc(-c2ccccc2)c(NC(=O)CC2CCCC2)s1 was read as GIRK2 act inactive and GluA2 TARP mod active.
`Cn1ccc(C(=O)N=c2sc3cc4c(cc3n2C)OCCO4)n1` gave GIRK2 act inactive and GluA2 TARP mod inactive.
COc1ccc(-c2ccc(=O)n(Cc3cc(C)ccc3C)n2)cc1 was read as GIRK2 act inactive and GluA2 TARP mod active.
Screening COCCn1c(C(=O)Nc2ccccc2)cc2c(=O)n(C)c(=O)n(C)c21 returned GIRK2 act inactive and GluA2 TARP mod inactive.
Screening CCOc1ccccc1C(=O)NCC1CCN(c2ncccn2)CC1 returned GIRK2 act inactive and GluA2 TARP mod active.
For CCOc1ccc(S(=O)(=O)N2CCN(Cc3nc(-c4ccco4)cs3)CC2)cc1 the results were GIRK2 act inactive and GluA2 TARP mod inactive.
Screening COc1ccc(NC(=O)CCc2csc(NS(=O)(=O)c3ccccc3)n2)cc1OC returned GIRK2 act inactive and GluA2 TARP mod inactive.
For Cc1ccnc(SCCn2c(N3CCOCC3)nc3c2c(=O)n(C)c(=O)n3C)n1 the results were GluA2 TARP mod active.
Screening Cc1nc2c(ccc3nc(NC(=O)CCCS(=O)(=O)c4ccccc4)sc32)s1 returned GIRK2 act inactive and GluA2 TARP mod active.
Cc1cc(-c2nnc(NC(=O)CCS(=O)(=O)c3ccccc3)o2)nn1C was read as GIRK2 act inactive and GluA2 TARP mod inactive.

Screens deposited in PubChem BioAssay by several laboratories.
